The supplement of paper PMC6555819

Key:
Experiment in all cases: PBM binding z-score (relative to random genomic background probes); higher = stronger binding; sequences stand for … in GC…GCGATTGACAGCGTAGAATGAAGG
[1] = test system: FXR:RXRa (NR concentration 270 nM, RXRa partner concentration 90 nM)
Summary of the method: (§1)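 Custom Agilent 4×180K protein-binding microarrays carried double-stranded probes, each with a 34-nt variable region. These regions held direct-repeat seeds, single-nucleotide variants, half-site ablations and random human genomic background sequences. Ligand-free nuclear receptor dimers were incubated on the arrays for 1 h, antibodies against each partner (one per run) detected binding, and scanned fluorescence was regression-normalized. Binding z-scores take the random background probes as reference.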

[2] = test system: LXRa:RXRa (NR concentration 270 nM, RXRa partner concentration 90 nM)
Summary of the method: as §1

[3] = test system: LXRa homodimer (NR concentration 270 nM)
Summary of the method: as §1

[4] = test system: LXRb:RXRa (NR concentration 270 nM, RXRa partner concentration 90 nM)
Summary of the method: as §1

[5] = test system: LXRb homodimer (NR concentration 270 nM)
Summary of the method: as §1

[6] = test system: PPARa:RXRa (NR concentration 270 nM, RXRa partner concentration 90 nM)
Summary of the method: as §1

[7] = test system: PPARg:RXRa (NR concentration 180 nM, RXRa partner concentration 90 nM)
Summary of the method: as §1

[8] = test system: PPARg:RXRa 270nM:90nM, anti-RXR (NR concentration 270 nM, RXRa partner concentration 90 nM)
Summary of the method: as §1

[9] = test system: PPARg:RXRa 30nM:10nM, anti-RXR (NR concentration 30 nM, RXRa partner concentration 10 nM)
Summary of the method: as §1

[10] = test system: PPARg:RXRa 90nM:30nM, anti-RXR (NR concentration 90 nM, RXRa partner concentration 30 nM)
Summary of the method: as §1

[11] = test system: PPARg:RXRa DBDmut IVT, anti-RXR (DBD mutation: RXRa K156A/R161A, NR concentration 270 nM, RXRa partner concentration 90 nM)
Summary of the method: as §1

[12] = test system: PPARg:RXRa IVT, anti-PPARg (NR concentration 270 nM, RXRa partner concentration 90 nM)
Summary of the method: as §1

[13] = test system: PPARg DBDmut:RXRa IVT, anti-PPARg (DBD mutation: PPARg1 K132A/R137A, NR concentration 270 nM, RXRa partner concentration 90 nM)
Summary of the method: as §1

[14] = test system: PPARg DBDmut IVT, anti-PPARg (DBD mutation: PPARg1 K132A/R137A, NR concentration 270 nM)
Summary of the method: as §1

[15] = test system: PPARg homodimer (NR concentration 180 nM)
Summary of the method: as §1

[16] = test system: PXR:RXRa (NR concentration 270 nM, RXRa partner concentration 90 nM)
Summary of the method: as §1

[17] = test system: PXR homodimer (NR concentration 270 nM)
Summary of the method: as §1

[18] = test system: RARa:RXR (NR concentration 270 nM, RXRa partner concentration 90 nM)
Summary of the method: as §1

[19] = test system: RARa homodimer (NR concentration 270 nM)
Summary of the method: as §1

[20] = test system: RARb:RXRa (NR concentration 270 nM, RXRa partner concentration 90 nM)
Summary of the method: as §1

| Sequence | PBM binding z-score [1] | PBM binding z-score [2] | PBM binding z-score [3] | PBM binding z-score [4] | PBM binding z-score [5] | PBM binding z-score [6] | PBM binding z-score [7] | PBM binding z-score [8] | PBM binding z-score [9] | PBM binding z-score [10] | PBM binding z-score [11] | PBM binding z-score [12] | PBM binding z-score [13] | PBM binding z-score [14] | PBM binding z-score [15] | PBM binding z-score [16] | PBM binding z-score [17] | PBM binding z-score [18] | PBM binding z-score [19] | PBM binding z-score [20] |
| --- | --- | --- | --- | --- | --- | --- | --- | --- | --- | --- | --- | --- | --- | --- | --- | --- | --- | --- | --- | --- |
| TCTTGTAGATCAGCAGGGTAAGAAAGCTGGCCAA | -0.168 | -0.124 | -0.627 | -0.0454 | -0.559 | 0.26 | -0.512 | 1.17 | 2.55 | 1.82 | 1.81 | 0.207 | -0.22 | -0.694 | -0.287 | 0.0405 | -0.245 | 0.188 | -0.0241 | -0.199 |
| ACTATTGGTTGACTTAGGGCAACCGATACGACGC | 0.0585 | 0.381 | -0.0343 | 0.201 | 0.546 | 0.0767 | 0.718 | 0.153 | 0.181 | 0.103 | -0.408 | 0.507 | 0.7 | 0.813 | -0.419 | 0.245 | -0.0405 | 0.77 | -0.0341 | 0.653 |
| CCTGCTAGGTCAATGGTCCGCTAAAGCAGCTCGC | 2.77 | 2.19 | -0.135 | 1.19 | -0.102 | 2.6 | 2.12 | 2.94 | 0.46 | 1.87 | 4.03 | 3.49 | -0.758 | -0.248 | 0.967 | 0.521 | -0.206 | 1.27 | -0.566 | 3.68 |
| AGTCAAAGTTCAGGCCGAGGTAACGTAAAGCACG | 4.1 | 4.03 | 1.27 | 1.71 | 0.0903 | 3.25 | 4.14 | 5.07 | 1.71 | 4.1 | -0.249 | 1.8 | 0.687 | 0.000554 | 2.4 | 3.17 | 1.77 | 3 | 0.163 | 4.4 |
| TCATATAGGTAAAAGGTGAAGGTCGGTGTGGTAA | 1.92 | 1.85 | 0.375 | 2.08 | 0.359 | 5.23 | 9.08 | 8.43 | 8.12 | 8.44 | 5.58 | 5.14 | 1.14 | 0.439 | 1.92 | 2.15 | 1.34 | 3.07 | 1.51 | 2.28 |
| CCGACTGGGGCAAAAGGTTACCATAAGCCAGCCC | 0.815 | 3.36 | -0.19 | 1.86 | -1.26 | 3.28 | 4.13 | 5.64 | 3.64 | 5.79 | 3.77 | 4.07 | -0.978 | -1.25 | 1.06 | 1.68 | -0.41 | 2.83 | 0.0331 | 2.8 |
| CGTCCAAGGTCAGAGAGATCAGTGAATGCCGAGT | 4.93 | 2.88 | 0.0283 | 2.25 | 0.0679 | 3.73 | 2.1 | 2.59 | 0.164 | 1.22 | 2.6 | 2.11 | 0.0329 | -0.28 | 1.89 | 2.74 | 0.829 | 3.01 | -0.15 | 4.62 |
| CCTTACGGGGCACGAGGTTATAGCACGACGAGCG | 0.567 | 0.879 | -0.304 | 0.509 | -0.823 | 2.26 | 2.22 | 2.19 | 0.265 | 1.49 | 1.87 | 2.38 | 0.9 | -1.3 | 0.427 | 0.836 | -0.487 | 1.6 | -0.309 | 1.9 |
| GCTATTAGTTGAAAGCGCAACCGAATGATTCTCG | -0.0843 | -0.353 | 0.0981 | -0.318 | -0.315 | -0.41 | 0.157 | -0.0229 | 0.0302 | -0.22 | 0.316 | -0.176 | -0.265 | -0.6 | 0.252 | -0.405 | -0.357 | -0.564 | -0.0512 | -0.343 |
| AGAATGAGGTTATTAAGATCAAGGAATTGCGGTC | 1.4 | 1.67 | 0.35 | 1.5 | 0.176 | 2.85 | 1.82 | 2.2 | 0.602 | 1.6 | 2.9 | 2.73 | 1.27 | 0.466 | 0.735 | 1.37 | 0.527 | 1.58 | 1.15 | 1.45 |
| ATATGTAGGTTACTTCCGGGTCATTCAGGCTATG | 2.58 | 5.79 | 2 | 3.81 | 1.01 | 4.23 | 5.4 | 4.83 | 2.21 | 4.06 | 7.27 | 7 | 2.25 | 1.76 | 2.39 | 3.68 | 1.81 | 3.76 | 0.485 | 2.36 |
| GATACAGGGTCAGCTAGAGGCCAGAGGATGGAAA | 4.5 | 3.02 | -0.423 | 2.39 | -0.64 | 4.54 | 3.7 | 3.5 | 1.02 | 2.16 | 1.05 | 2.27 | 0.0573 | -0.276 | 2.33 | 3.12 | -0.127 | 4.59 | 0.2 | 4.17 |
| CCGACTGGGGCAGAAAGGTGACCATACCATCCGG | -0.198 | -0.194 | -0.391 | -0.267 | -1.39 | 0.838 | 1.34 | 1.98 | -0.273 | 1.32 | 1.97 | 2.21 | -0.413 | -1.14 | 0.473 | -0.192 | -0.34 | 0.197 | -0.0337 | 1.19 |
| ACAGACAGGTGAGTGATGGTAACTCAGCTGGACG | 0.332 | 0.668 | -0.354 | -0.409 | -0.477 | -0.213 | 0.554 | -0.115 | -0.0308 | -0.212 | 0.622 | 0.347 | -0.278 | -0.268 | 0.364 | -0.415 | -0.0348 | -0.241 | 0.249 | 0.377 |
